# Laboratory results as given in PubChem BioAssay AID1508600 (Functional Genomics Laboratory (NCATS/FGL), 2020).
# The campaign covered roughly 53,000 sequences. About 3,700 (7%) were called active. Only a selection was taken, and actives are over-represented in it overall. Values without a mark were called inactive.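 The calls were made as follows: active = gene knockdowns whose robust z-score for IL-1 alpha signal is at least 2 or at most -2, so actives lie on both sides; inactive = the rest.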
# Experiment: Components of the Cytosolic LPS Sensing Pathway: Gene Identification via Genome-wide siRNA Screen;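 also: robust z of the log signal after scaling to non-targeting control siRNA wells of the plate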
# Details: RAW264.7 macrophages, IL-1a HTRF, actives lie on both sides, screened at 100 nM (by protocol), cells primed 5 h with Pam3CSK4 first
# Procedure, shortened: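 Mouse macrophage line RAW264.7 is transfected with siRNA (100 nM final), grown 48h, primed with TLR ligand Pam3CSK4 5 h and given intracellular LipidA 24 h. IL-1a in supernatant is read by HTRF and viability by luminescence.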
row,Sequence,z-score
1,GCAAAUCAGUCUAUCGCUGTT against Mcpt8,0.39
2,CCUUACCCUGUGUAUCUUUTT against Naa80,-0.0307
3,GCCAGUGUUAUCCAGGACUTT against Cggbp1,1.35
4,GGGAAGCCUUUCUUGUCAGTT against Vmn1r40,-0.847
5,GGGACAUGGUCAUCACUAGTT against Clvs2,-1.71
6,CGGCUGUGUGCAUUUAAAGTT against Bmpr2,0.616
7,GGAUUCAUCAUCUACCCGGTT against C1ql4,-1.08
8,GCGGCUAGGAUUUCUGGGATT against Mindy3,2.34 (active)
9,GGAUUUUCACCAACAGCCUTT against Gh,0.046
10,GCACAUAGUGUAUCUAUACTT against Cd86,-1.24
11,CCGAAGGAUUGAAGAGCCUTT against Trnt1,0.746
12,GCGAUCAGUACUGAAGGAATT against Siglecf,-1.27
13,GGCCUCGUCAUUUUACAGGTT against Mcee,0.098
14,GGCAAUUCGAAUUUUGGUUTT against Rtraf,0.891
15,GGACCUGGACCUUUUAGAGTT against Vegfb,1.34
16,CGAAGGGAAGCAAAAUACATT against Bend5,2.11 (active)
17,GCCGACUUUAAUGACUGCUTT against Cmtm4,1.71
18,GGGAGCCAAUGAAAUCAAGTT against Hmbox1,3.31 (active)
19,GCAUUGUCCGAGGUUUAUUTT against Tspan33,0.64
20,GCUUGUGGAUUCGAUUUGGTT against Gtf3c5,0.485
21,GCUUUACCUCCUAUUAAUATT against Rgs9bp,-0.91
22,GGCGAACACCAUGAAAAGGTT against Lin7b,0.794
23,GCGGCCACGGGACGGCGGUTT against Hmx2,-0.455

row,Sequence,z-score
1,GGAGAAGAAGUGCUUCCCUTT against Gls2,-2.81 (active)
2,GGAUUUUGUCGGCAAGGCCTT against Ap5s1,-3.12 (active)
3,CCCUGCAUUUGUCAAUUAUTT against Hnrnpl,-0.161
4,GCCCUACCAAAAGGAUGAUTT against Cfap300,-2.02 (active)
5,GGACUUUCUGAUGGACUUGTT against Sapcd1,1.59
6,GGGUGGACUGAAUGCUGAUTT against Qtrt1,0.665
7,CGGUAAUCUUAUGACAACUTT against Gpc6,1.06
8,CAUCUUUCAUCAAAUAACUTT against Krtap31-2,2.49 (active)
9,CUACGAGCCACUUCUGAGATT against Krt87,-0.431
10,GGAGAACCCUUAUGUGACATT against Pik3ca,-1.91
11,GAAAAAAAUCCGUUCCCUCTT against Mrpl33,0.257
12,CCAGUACAGAUGUGUUAAATT against N4bp2l2,1.68
13,GGAUCUGGACUUAAUGCUCTT against Tfeb,-0.383
14,GCAACUGUUACUUCUCAACTT against Lrif1,0.598
15,GGGACUCAACCUAUAUCUUTT against Gnpat,0.118
16,GCAACUGAAUUCCAGUUUUTT against Ugt1a2,-0.0905
17,CUUACGAUACAUAAGAGAATT against Zfp457,0.364
18,CCCAACAUUAUCUUGGACCTT against Mrgpra8,-0.26
19,GGGUGAAAGAAAGAAAGAATT against Plp1,-0.883
20,GUGUCAACCUAAGCUUGGCTT against Tlx3,-1.19
21,CGGUUAAAAGCCCUCAGCATT against Olfr592,-1.41
22,GGACAGACUGAAUGAGCAGTT against Faf2,2.24 (active)
23,GGCCAUUACCCAUGAGACUTT against Cd63,0.997

row,Sequence,z-score
1,GGCCAUUUGGAAACUAUUATT against Anapc11,-0.109
2,CGCAGUAGCGAAGAAUUACTT against Sel1l3,2.46 (active)
3,CCAAGCUAUUGGCCCUGACTT against Defb38,0.251
4,GGAACAAGGAUGUAAAAUUTT against Olfr1090,-0.751
5,CCAAUGACUUCUGGUUAGATT against Tdpoz1,0.665
6,CCAUUAUUGGCCCAUGCUCTT against Babam1,-2.75 (active)
7,CCUAGAUUCGGACAAGGAUTT against Kctd5,-0.424
8,GCCCUACCUUACCUGAUACTT against Rab17,2.03 (active)
9,GCAAUAGAAUCACAUAGGATT against Glyctk,1.35
10,CCCAAGAGUGUUUGAGAACTT against Zbtb43,0.213
11,GGGUUUCUUGAUUCUGACCTT against Ccl5,-2.33 (active)
12,GCAGAUUUUGACUAAAGGATT against Sbds,-0.747
13,GGCUGUCCAACAAGCAGAGTT against Plekhm3,0.163
14,GGAUGUCCUUGACUUUAAATT against Atp6v0a4,0.704
15,GCAACGGAGGGUCAUUUCATT against Wipf2,2.54 (active)
16,GGAAAAGCUGGAGGAAGACTT against Tef,0.525
17,GGUCAGAAAAGUAUGUUGGTT against Naip5,0.208
18,GGCACACAAACAAUUGGUATT against Rrp36,-0.318
19,CCCACAUCAUUGAGAUUCUTT against Olfr1508,-1.25
20,GCCCAAAUGAGACUACUUUTT against Ces1e,-1.24
21,GGAUGCCCUUGUCACAAAGTT against Fbl,0.154
22,GGUUUAACUUUAAUGAUGGTT against Cacna1e,-1.39
